Experimental data from PubChem BioAssay (NCATS).
Inconclusive results are not listed. A call without a number means that no potency is given here. The source made the active and inactive calls. The call rests on the fitted dose curve.

Experiment: Cytotoxicity counterscreen for inhibitors of SARS-CoV-2 cell entry (AID 1645845); further: nearly all actives have a fitted effect of over 50% in size
Details: cell viability (SARS-CoV-2 entry assay cells); series mostly up to 57.1 µM
In short: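 After a 15 min room-temperature ATPLite 1step step, luminescence reflected ATP remaining in HEK293-ACE2 cells exposed to compound for 1 h plus 48 h at 37 C, with percent activity set by cell and no-cell controls.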

| Structure (SMILES) | Potency |
| --- | --- |
| O=c1[nH]c(=O)n([C@H]2C[C@H](O)[C@@H](CO)O2)cc1I | inactive |
| C[C@@H]1C[C@H]2[C@@H]3C[C@H](F)C4=CC(=O)C=C[C@]4(C)[C@@]3(F)[C@@H](O)C[C@]2(C)[C@@]1(O)C(=O)CO | inactive |
| CC1(C)O[C@H]2CC(=O)OC[C@]23[C@H]2CC[C@@]4(C)[C@H](c5ccoc5)OC(=O)[C@H]5O[C@]54[C@]2(C)C(=O)C[C@@H]13 | inactive |
| NC(=O)NC1NC(=O)NC1=O (stereo not drawn) | inactive |
| Cc1ccnc(NS(=O)(=O)c2ccc(N)cc2)n1 | inactive |
| Cc1c(N(C)CS(=O)(=O)O)c(=O)n(-c2ccccc2)n1C | inactive |
| CCCCCCCCCCCCCCCCCCO | inactive |
| Cc1ccccc1N1CCN(CCc2nnc3n2CCCC3)CC1 | inactive |
| CCCC(=O)O[C@]1(C(=O)COC(=O)CC)CC[C@H]2[C@@H]3CCC4=CC(=O)CC[C@]4(C)[C@H]3[C@@H](O)C[C@@]21C | inactive |
| COc1ccc(C(=O)c2ccccc2O)c(O)c1 | inactive |
| CCC[C@@H]1C[C@@H](C(=O)N[C@@H]([C@H]2O[C@H](SC)[C@H](O)[C@@H](O)[C@H]2O)[C@H](C)Cl)N(C)C1 | inactive |
| OCCOCCN1CCN(C2=Nc3ccccc3Sc3ccccc32)CC1 | inactive |
| O=C(NCCO[N+](=O)[O-])c1cccnc1 | inactive |
| CO[C@@]1(NC(=O)C(C(=O)O)c2ccc(O)cc2)C(=O)N2C(C(=O)O)=C(CSc3nnnn3C)CO[C@@H]21 (stereo partly drawn) | inactive |
| C1COC(NC(C2CC2)C2CC2)=N1 | inactive |
| CC(=O)OCC(=O)[C@@]1(O)CC[C@H]2[C@@H]3CCC4=CC(=O)C=C[C@]4(C)[C@@]3(F)[C@@H](O)C[C@@]21C | inactive |
| C[C@@H]1CN(c2c(F)c(F)c3c(=O)c(C(=O)O)cn(C4CC4)c3c2F)C[C@H](C)N1 | inactive |
| Cc1cccc(C)c1NC(=O)CC12CCCN1CCC2 | inactive |
| O=c1[nH]c(=O)n([C@H]2C[C@H](O)[C@@H](CO)O2)cc1F | inactive |

| Structure (SMILES) | Potency |
| --- | --- |
| CC(=O)O[C@]1(C(C)=O)CC[C@H]2[C@@H]3C[C@H](C)C4=CC(=O)CC[C@]4(C)[C@H]3CC[C@@]21C | inactive |
| O=C(O)c1ccccc1Nc1cccc(C(F)(F)F)c1 | inactive |
| CCCCC(CC)CN1CN(CC(CC)CCCC)CC(C)(N)C1 (stereo not drawn) | inactive |
| O=c1[nH]c(=O)n([C@H]2O[C@H](CO)[C@@H](O)[C@@H]2O)cc1/C=C\Br | inactive |
| CC(=O)Nc1c(I)cc(I)c(C(=O)O)c1I | inactive |
| Cc1c(Nc2ncccc2C(=O)O)cccc1C(F)(F)F | inactive |
| CC(=O)O[C@@H]1C(=O)O[C@@H]2[C@H]1OC(=O)[C@@H]2OC(C)=O | inactive |
| CC(C)Cc1ccc(CC(=O)O)cc1 | inactive |
| CCCNC(C)C(=O)Nc1ccccc1C (stereo not drawn) | inactive |
| Clc1cccc(Cl)c1NC1=NCCN1 | inactive |
| C#C[C@]1(O)CC[C@H]2[C@@H]3CCC4=CC(=O)CC[C@@H]4[C@H]3CC[C@@]21CC | inactive |
| CC(=O)CC/C=C(\C)CC/C=C(\C)CC/C=C(\C)CCC=C(C)C | inactive |
| CCOC(=O)c1ccc(OCCN2C[C@H](O)[C@@H](O)[C@H](O)[C@H]2CO)cc1 | inactive |
| CC(C)(CO)[C@@H](O)C(=O)NCCCO | inactive |
| CC(C(=O)O)c1ccc2c(c1)[nH]c1ccc(Cl)cc12 (stereo not drawn) | inactive |
| N#CSCC(=O)O | inactive |
| CN=C(NC#N)NCCSCc1nc[nH]c1C | inactive |
| COc1cc(C(=O)NC2CCCNC2)cc(OC)c1OC (stereo not drawn) | inactive |
| CC(=O)OCC[N+](C)(C)C | inactive |
